Measurements taken from PubChem BioAssay.
The source made the active and inactive calls.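 The calls were made as follows: active = visually confirmed hit in the image check and inhibition above 20%; inconclusive = visually confirmed hit but inhibition not above 20%; inactive = no visual hit in the image check.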

Test: endothelial E-selectin expression blockers – imaging, HUVEC, immunofluorescence, MLSMR starter and 10KST1 sets, primary screen (AID 487);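 as to inhibition: signal is fraction of cell area covered by stained E-selectin grains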;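 as to nuclei count: 100% = median nuclei count of all wells on the same plate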
Details: HUVEC TNFalpha-induced E-selectin immunofluorescence imaging, at 2 µM; inhibition: stronger effect = higher value; nuclei count: measured here: cell number, toxicity

Row | SMILES | inhibition | nuclei count
1 | COc1cc(NS(=O)(=O)c2ccc(N)cc2)nc(OC)n1 | -59.5% (inactive) | 96.6%
2 | C=CCSc1nnc2n(CCc3ccccc3)c(=O)c3c4c(sc3n12)COC(C)(C)C4 | -100% (inactive) | 135%
3 | COc1c2occc2c(OC)c2c(=O)cc(C)oc12 | -78.7% (inactive) | 136%
4 | CCCn1c(=O)c2[nH]c(C3CCCC3)nc2n(CCC)c1=O | -83.5% (inactive) | 117%
5 | CCOC(=O)Cc1nnc(Nc2cccc(O)c2)c2ccccc12 | -46.3% (inactive) | 131%
6 | COc1ccc(C(=O)Cn2c(N3CCCCC3)nc3c2c(=O)n(C)c(=O)n3C)cc1OC | -58.1% (inactive) | 115%
7 | CCn1cc(C(=O)O)c(=O)c2cc(F)c(N3CCNCC3)nc21 | -53.3% (inactive) | 92.8%
8 | Cc1ccc(S(=O)(=O)NC(=O)NN2CCCCCC2)cc1 | -81.9% (inactive) | 122%
9 | Cn1c(/C(C#N)=C/Nc2ccccn2)nc2ccccc21 | -44% (inactive) | 135%
10 | COc1ccc(CNc2oc(COc3ccccc3Cl)nc2C#N)cc1 | -70.3% (inactive) | 126%
11 | CC(NC(=O)NCCCC(=O)O)(C(F)(F)F)C(F)(F)F | -76% (inactive) | 122%
12 | CC(NC(=O)Nc1nccs1)(C(F)(F)F)C(F)(F)F | -11.3% (inactive) | 107%
13 | CCC1CCCCN1c1nc(-c2ccncc2)nc2ccccc12 (configuration not stated) | 12.1% (inactive) | 126%
14 | C=C(C)C1Cc2c(C)nn(-c3nc(C)cc(C)n3)c2C1 (configuration not stated) | -50.5% (inactive) | 121%
15 | CCCCOc1ccc(CC(=O)NO)cc1 | -41.8% (inactive) | 111%
16 | COC(=O)c1cc(Br)c(=O)n(-c2nccs2)c1 | -134% (inactive) | 142%
17 | Cc1ccc(NC(=O)CSC2=C(C#N)C(c3ccc4c(c3)OCO4)CC(=O)N2)cc1C (configuration not stated) | -11.7% (inactive) | 122%
18 | CCN(CC)C(=O)c1sc2nc(-c3cccs3)cc(-c3cccs3)c2c1N | -166% (inactive) | 121%
19 | Cc1ccc(-c2nnc(-c3cccc(Br)c3)o2)cc1 | -41.7% (inactive) | 126%
20 | CCCCOc1ccc(C(=O)Nc2ccc(N3CCN(C(C)=O)CC3)cc2)cc1 | -28.4% (inactive) | 141%

Row | SMILES | inhibition | nuclei count
21 | CCN(CC)CCNC(=O)c1ccc(NC(C)=O)cc1 | 15.6% (inactive) | 104%
22 | COC(=O)c1ccccc1NC(=O)CSc1nnc(-c2ccncc2)o1 | -75.9% (inactive) | 128%
23 | CN(C)C(CN1C(=O)C2CC=CCC2C1=O)c1cn(C)c2ccccc12 (configuration not stated) | -48.8% (inactive) | 124%
24 | CCOc1cc(C2Nc3ccccc3C(=O)N2c2ccccc2OC)ccc1O (configuration not stated) | -136% (inactive) | 124%
25 | Cc1cn2c(-c3ccncc3)nnc2s1 | -73.4% (inactive) | 142%
26 | COc1ccc(/C(O)=C2/C(=O)C(=O)N(CCN(C)C)C2c2ccccn2)cc1OC (configuration not stated) | -108% (inactive) | 103%
27 | Cc1oc2nc(SCCCC(=O)NCCCO)nc(N)c2c1C | -109% (inactive) | 116%
28 | C[C@@H]1CCC[C@H](C)N1NC(=O)c1ccc(Cl)c(S(N)(=O)=O)c1 | -55.3% (inactive) | 111%
29 | O=C(CCCN1C(=O)c2ccccc2C1=O)N1CCC(c2ccccc2)C1 (configuration not stated) | -109% (inactive) | 123%
30 | O=C1C2CC=C(Cl)CC2C(=O)N1CNc1ccccn1 (configuration not stated) | -24.7% (inactive) | 118%
31 | COCCNC(=O)c1c(N)n(/N=C/c2cccs2)c2nc3ccccc3nc12 | -36.6% (inactive) | 107%
32 | COC(=O)CC1SC(=O)NC1=O (configuration not stated) | -98.9% (inactive) | 124%
33 | N#Cc1nc(COc2ccc(Br)cc2)oc1N1CCCC1 | 14.5% (inactive) | 132%
34 | CCOC(=O)C1CCN(C(C)=C2C(=O)c3ccccc3C2=O)CC1 | -21.4% (inactive) | 95.3%
35 | CCSc1nnc(NC(=O)C(CC)(C(F)(F)F)C(F)(F)F)s1 | -53.9% (inactive) | 124%
36 | N#CC1=C(N)OC2=C(C(=O)CCC2)C1CCc1ccccc1 (configuration not stated) | -94.4% (inactive) | 110%
37 | Cc1cc(OCC(=O)Nc2ccc3oc(-c4ccncc4)nc3c2)ccc1Cl | -81.7% (inactive) | 122%
38 | CCSc1nc(O)c(C2OC(=O)c3c2ccc(OC)c3OC)c(=O)n1-c1ccccc1 (configuration not stated) | -157% (inactive) | 146%
39 | Cc1c(C)c2cc(Cl)c(O)c(CN3CCCCC3)c2oc1=O | -14.6% (inactive) | 124%

Test: Primary imaging screen for DUSP6 inhibitors that restore phospho-Erk in transfected HeLa cells, chemical complementation (AID 609)
Details: HeLa MKP-3 transfected, phospho-Erk imaging KS statistic; measured here: cell density z-score; at 10 µM; cells stimulated with TPA for 15 min

Row | SMILES | z-score
40 | COc1cc(NS(=O)(=O)c2ccc(N)cc2)nc(OC)n1 | 0.641
41 | C=CCSc1nnc2n(CCc3ccccc3)c(=O)c3c4c(sc3n12)COC(C)(C)C4 | 1.51
42 | COc1c2occc2c(OC)c2c(=O)cc(C)oc12 | -0.618
43 | CCCn1c(=O)c2[nH]c(C3CCCC3)nc2n(CCC)c1=O | 0.276
44 | CCOC(=O)Cc1nnc(Nc2cccc(O)c2)c2ccccc12 | -1.97
45 | COc1ccc(C(=O)Cn2c(N3CCCCC3)nc3c2c(=O)n(C)c(=O)n3C)cc1OC | -0.186
46 | CCn1cc(C(=O)O)c(=O)c2cc(F)c(N3CCNCC3)nc21 | 1.02
47 | Cc1ccc(S(=O)(=O)NC(=O)NN2CCCCCC2)cc1 | 0.424
48 | Cn1c(/C(C#N)=C/Nc2ccccn2)nc2ccccc21 | -0.331
49 | COc1ccc(CNc2oc(COc3ccccc3Cl)nc2C#N)cc1 | -0.4
50 | CC(NC(=O)NCCCC(=O)O)(C(F)(F)F)C(F)(F)F | -0.792
51 | CC(NC(=O)Nc1nccs1)(C(F)(F)F)C(F)(F)F | -0.519
52 | CCC1CCCCN1c1nc(-c2ccncc2)nc2ccccc12 (configuration not stated) | 1.04
53 | C=C(C)C1Cc2c(C)nn(-c3nc(C)cc(C)n3)c2C1 (configuration not stated) | 0.411
54 | CCCCOc1ccc(CC(=O)NO)cc1 | -0.368
55 | COC(=O)c1cc(Br)c(=O)n(-c2nccs2)c1 | -1.41
56 | Cc1ccc(NC(=O)CSC2=C(C#N)C(c3ccc4c(c3)OCO4)CC(=O)N2)cc1C (configuration not stated) | 0.402
57 | CCN(CC)C(=O)c1sc2nc(-c3cccs3)cc(-c3cccs3)c2c1N | 1.5
58 | Cc1ccc(-c2nnc(-c3cccc(Br)c3)o2)cc1 | 0.516
59 | CCCCOc1ccc(C(=O)Nc2ccc(N3CCN(C(C)=O)CC3)cc2)cc1 | 1.4

Row | SMILES | z-score
60 | CCN(CC)CCNC(=O)c1ccc(NC(C)=O)cc1 | -0.982
61 | COC(=O)c1ccccc1NC(=O)CSc1nnc(-c2ccncc2)o1 | 0.433
62 | CN(C)C(CN1C(=O)C2CC=CCC2C1=O)c1cn(C)c2ccccc12 (configuration not stated) | -1.61
63 | CCOc1cc(C2Nc3ccccc3C(=O)N2c2ccccc2OC)ccc1O (configuration not stated) | 0.614
64 | Cc1cn2c(-c3ccncc3)nnc2s1 | 1.88
65 | COc1ccc(/C(O)=C2/C(=O)C(=O)N(CCN(C)C)C2c2ccccn2)cc1OC (configuration not stated) | -0.696
66 | Cc1oc2nc(SCCCC(=O)NCCCO)nc(N)c2c1C | 0.495
67 | C[C@@H]1CCC[C@H](C)N1NC(=O)c1ccc(Cl)c(S(N)(=O)=O)c1 | -0.0459
68 | O=C(CCCN1C(=O)c2ccccc2C1=O)N1CCC(c2ccccc2)C1 (configuration not stated) | 1.18
69 | O=C1C2CC=C(Cl)CC2C(=O)N1CNc1ccccn1 (configuration not stated) | -0.409
70 | COCCNC(=O)c1c(N)n(/N=C/c2cccs2)c2nc3ccccc3nc12 | 0.126
71 | COC(=O)CC1SC(=O)NC1=O (configuration not stated) | -1.23
72 | N#Cc1nc(COc2ccc(Br)cc2)oc1N1CCCC1 | -1.92
73 | CCOC(=O)C1CCN(C(C)=C2C(=O)c3ccccc3C2=O)CC1 | -0.165
74 | CCSc1nnc(NC(=O)C(CC)(C(F)(F)F)C(F)(F)F)s1 | 0.12
75 | N#CC1=C(N)OC2=C(C(=O)CCC2)C1CCc1ccccc1 (configuration not stated) | 1.04
76 | Cc1cc(OCC(=O)Nc2ccc3oc(-c4ccncc4)nc3c2)ccc1Cl | 0.451
77 | CCSc1nc(O)c(C2OC(=O)c3c2ccc(OC)c3OC)c(=O)n1-c1ccccc1 (configuration not stated) | 0.533
78 | Cc1c(C)c2cc(Cl)c(O)c(CN3CCCCC3)c2oc1=O | 0.378
